Compound activity from PubChem BioAssay.
Hits are enriched below; roughly 2.8% of the tested compounds scored in any of these assays.
POLB inh: blocks human DNA polymerase beta activity | Potency, µM (doses to about 114 µM), actives largely listed as inhibitors | AID 485314 | Pol beta primer extension/strand displacement, fluorescence kinetic | hit rate 1.3% among 340,000
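Pol beta (10 nM) was preincubated with compound for 15 min at room temperature. The reaction was then started with 50 nM substrate and read immediately and after a further 10 min at room temperature.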
Pol kappa inh: inhibitors of human DNA polymerase kappa | Q9UBT6 | hit rate 0.53% among 400,000 | purified Pol kappa, fluorescent DNA synthesis assay, 10 min | Potency, µM (titrated, usually from 107 µM), hits mostly inhibitors
Target sequence (Q9UBT6 whole entry, looked up): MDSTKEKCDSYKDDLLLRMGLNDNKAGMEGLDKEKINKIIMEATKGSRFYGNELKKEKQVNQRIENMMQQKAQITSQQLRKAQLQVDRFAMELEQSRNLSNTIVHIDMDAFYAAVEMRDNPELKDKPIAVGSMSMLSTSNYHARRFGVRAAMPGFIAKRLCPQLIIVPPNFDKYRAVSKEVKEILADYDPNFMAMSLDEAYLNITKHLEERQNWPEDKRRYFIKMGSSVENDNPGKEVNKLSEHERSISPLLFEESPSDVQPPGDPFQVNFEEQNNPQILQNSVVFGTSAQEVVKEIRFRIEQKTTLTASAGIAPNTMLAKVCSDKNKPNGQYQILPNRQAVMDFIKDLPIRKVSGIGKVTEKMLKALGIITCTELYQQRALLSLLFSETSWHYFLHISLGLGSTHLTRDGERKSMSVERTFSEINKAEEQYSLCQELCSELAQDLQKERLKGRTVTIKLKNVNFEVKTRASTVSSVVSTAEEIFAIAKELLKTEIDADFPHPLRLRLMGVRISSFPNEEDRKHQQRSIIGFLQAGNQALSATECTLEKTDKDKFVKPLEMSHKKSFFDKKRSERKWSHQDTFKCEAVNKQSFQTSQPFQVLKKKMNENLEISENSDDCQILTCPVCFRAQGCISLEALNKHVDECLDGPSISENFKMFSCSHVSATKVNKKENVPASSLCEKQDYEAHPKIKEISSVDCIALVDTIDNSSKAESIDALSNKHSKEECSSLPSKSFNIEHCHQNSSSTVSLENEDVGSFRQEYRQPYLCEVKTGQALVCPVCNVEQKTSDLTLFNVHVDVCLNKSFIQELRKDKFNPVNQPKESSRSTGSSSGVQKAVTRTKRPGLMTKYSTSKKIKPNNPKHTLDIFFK
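Readout: fluorescence, taken kinetically at 0 and 10 min. Conditions: 10 nM Pol kappa, 15 min RT compound preincubation, 50 nM substrate final. Controls: enzyme-free buffer wells.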
POLI inh: inhibitors of human DNA polymerase iota; Q9UNA4; Pol iota fluorescent replication assay, 10 min; Potency, µM (highest dose often 115 µM), hits mostly inhibitors; hit rate 1% among 390,000; AID 588590
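Pol iota at 10 nM preincubated 15 min with compounds at room temperature; reaction started with fluorescent substrate, 50 nM final. Fluorescence read kinetically at 0 and 10 min; buffer-only wells as negative control.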
POLH inh: blocks human DNA polymerase eta activity. recombinant Pol eta, fluorescent DNA replication assay. Q9Y253. hit rate 1.2% among 390,000. AID 588591. Potency, µM (titrated, usually from 114 µM), most hits filed as inhibitors
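Pol eta (10 nM) was preincubated with compounds for 15 min at room temperature, after which fluorescent replication substrate (50 nM final) was added to start the reaction. Fluorescence was read kinetically at 0 and 10 min.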
WRN helicase inh: blocks human WRN helicase; hit rate 0.46% among 360,000; Potency, µM (top dose mostly 114 µM), actives largely listed as inhibitors; WRN helicase unwinding, fluorescent forked duplex, kinetic; AID 651768; Q14191; note: nearly all actives have a fitted effect of over 55% in size
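Screening of the MLSMR collection measured strand separation of a quenched forked DNA duplex (100 nM) by 20 nM WRN with 2 mM ATP, all final. Compounds were preincubated with enzyme 15 min at room temperature.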
PI5P4Ka inh: inhibitors of human PI5P4K alpha. hit rate 1.2% among 330,000. max response, %. PI5P4Kalpha enzyme, ADP-Glo luminescence, 60 min; active compounds read low. P48426; active = max response of -50% or lower; inconclusive = between -30% and -50%; inactive = -30% or higher; note: value at the top dose of about 77 µM
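PI5P4Kalpha ADP-Glo assay; 5 microM ATP final; 60 min RT reaction; HEPES pH 7.4/EGTA/CHAPS, 5% DMSO; controls lacking substrate or enzyme; luminescent end-point.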
A number is an active result; i = inactive; ? = inconclusive; nt = no result given; [ ] = another dose, or the depositor's remark. Unless noted, calls come from the whole dose curve; as a rule, active = well fitted curve in the direction sought with a large enough effect; inconclusive = small, poorly fitted or top-dose-only effect, or another doubt; inactive = no such curve, though single readings can be large; an effect the other way counts as inactive or inconclusive.

SMILES | POLB inh | Pol kappa inh | POLI inh | POLH inh | WRN helicase inh | PI5P4Ka inh
Cc1ccc(-c2cc(-c3ccccc3)c3c(N)c(S(C)(=O)=O)sc3n2)cc1 | i | i | i | i | i | i
COc1ccc(-n2c(O)c(/C=N/NS(=O)(=O)c3cc(C)ccc3C)c3ccccc3c2=O)cc1OC | ? | ? | ? | ? | 79.4µM | i
O=C(O)CCN1C(=O)/C(=C\c2cccc(OCC(=O)Nc3ccc(Cl)cc3)c2)SC1=S | 56µM | ? | ? | i | i | i
CC(NC(=O)Cn1c(=O)oc2cc(S(=O)(=O)NCc3ccccc3)ccc21)c1ccccc1 (stereo unspecified) | i | i | i | i | nt | nt
CCOC(=O)N1CCC(NC(=O)c2cccc3c2C(=O)N(c2ccc(OC)cc2)C3)CC1 | 10µM | 50.1µM | ? | 17.8µM | i | ?
O=c1cc(CN2CCN(c3ccc(O)cc3)CC2)nc2scc(-c3ccccc3)n12 | 11µM | i | ? | i | i | ?
CC(=O)c1c(C)[nH]c(C(=O)CN2C(=O)NC(C)(CCC(C)C)C2=O)c1C (stereo unspecified) | i | i | i | i | i | i
O=C1N=c2ccccc2=C1c1sc(=S)n(NC(=O)c2cccc(O)c2)c1O | i | i | ? | ? | i | i
C[C@]12CC[C@H]3c4ccc(O)cc4CC[C@@H]3[C@H]1CC[C@@H]2OP(=O)(O)O | nt | i | nt | nt | nt | nt
CN(C)c1ccc(/C=C2/CCCc3c2nc2ccccc2c3C(=O)O)cc1 | nt | 79µM | ? | nt | nt | nt
Cc1ccc2c(C)ccnc2c1 | nt | i | i | nt | nt | nt
Nc1c(C(=O)Nc2ccc(S(=O)(=O)N3CCCC3)cc2)sc2nc3ccc(OC(F)(F)F)cc3cc12 | 28.2µM | i | ? | 39.8µM | ? | ?
O=C(O)c1ccc2c(c1)C(=O)N(CCC1=CCCCC1)C2=O | i | i | i | i | i | -69.8
C#CCOCCOCCOCCNc1nc(N2CCN(C(=O)CCCCCCCCCCNC(=O)[C@@H](CCSC)n3cc(CCO)nn3)CC2)nc(N2CCN(C(=O)CCCCCCCCCCNC(=O)[C@H]([C@@H](C)CC)n3cc(CCCCCN)nn3)CC2)n1 | nt | i | ? | ? | ? | -54
COc1ccc(NC(=O)CN(c2ccccc2)S(=O)(=O)N(C)C)cc1Cl | i | i | i | i | i | i
Cc1oc2cc(O)ccc2c(=O)c1Oc1ccccc1 | i | i | i | i | 70.8µM | ?
CCS(=O)(=O)C1=NSC2=NC(=O)/C(=C\c3ccc(OC(=O)c4ccco4)c(OC)c3)C(=N)N21 | i | i | ? | ? | i | -66
O=c1cc(-c2ccccc2O)oc2c(O)c(O)ccc12 | nt | 0.89µM | nt | nt | nt | nt
CCOc1ccc(NS(=O)(=O)c2ccc(NS(=O)(=O)c3ccccc3)cc2)cc1 | i | i | i | i | i | nt
COc1cc(/C=C/C(=O)O)cc(S(=O)(=O)Nc2ccccc2Cl)c1OC | i | i | i | i | ? | i
Nc1nc(NCc2ccc(Cl)cc2)nc(NCCO)c1[N+](=O)[O-] | i | i | i | i | i | -57
c1coc(-c2nn3c(-c4ccco4)nnc3s2)c1 | 28µM | ? | ? | ? | ? | -62
Cc1[nH]n(-c2ccccc2)c(=S)c1C=Nc1cccc([N+](=O)[O-])c1 | i | i | i | i | i | -105
CCOC(=O)/C=C1\SCC(=O)N1Cc1nnc(-c2ccccc2Br)o1 | 22µM | i | ? | ? | i | ?
COC(=O)c1ccc(CSc2nnc(NC(=O)C3CC(=O)N(c4ccc5c(c4)OCCO5)C3)s2)cc1 (stereo unspecified) | 28µM | i | ? | ? | i | ?
SMILES | POLB inh | Pol kappa inh | POLI inh | POLH inh | WRN helicase inh | PI5P4Ka inh
CCC1(c2ccccc2)NC(=O)N(CC(=O)N2CCN(S(=O)(=O)c3ccccc3)CC2)C1=O (stereo unspecified) | i | i | i | i | i | -64.9
CCOc1ccc(CNC(=O)CS(=O)(=O)c2cccc3nsnc23)cc1 | i | i | i | i | nt | nt
O=C(NC1=C(NC2CCS(=O)(=O)C2)C(=O)c2ccccc2C1=O)c1ccccc1 (stereo unspecified) | ? | i | 35.5µM | 79.4µM | i[11.6 µM] | ?
CCOC(=O)c1ccccc1OCc1cc(C2Nc3ccccc3C(=O)N2c2cccc3ccccc23)ccc1OC (stereo unspecified) | nt | i | i | nt | nt | nt
Cc1cc(C)c2oc(-c3cccc(NC(=O)c4ccco4)c3)nc2c1 | i | i | ? | i | nt | nt
Cc1ccc(NC(=O)c2cc(NC(=O)/C=C\C(=O)O)ccc2N2CCCCC2)cc1 | ? | i | i | i | i | -69.0
Nc1ccc(C(=O)Nc2ccc(OC(F)(F)C(F)F)c(NC(=O)c3ccc(N)cc3)c2)cc1 | i | i | i | ? | i | i
Nc1nc2c(nc(SCc3ccccc3Br)n2[C@@H]2O[C@H](CO)[C@@H](O)[C@H]2O)c(=O)[nH]1 | ? | i | i | i | i | i
O=C(O)CCCCCn1c(SCC(=O)N2CCCC2)nc2ccsc2c1=O | i | i | ? | i | i | nt
O=C(O)c1ccccc1-c1c2ccc(=O)cc-2oc2cc(O)ccc12 | nt | 27µM | nt | nt | nt | nt
O=c1cc(-c2ccccc2Cl)oc2c([N+](=O)[O-])c(O)cc(O)c12 | i | i | i | i | i | -96
CCCC1=NN2C(=N)/C(=C\c3ccc(SCc4ccco4)o3)C(=O)N=C2S1 | 13µM | 28µM | 20µM | 3.5µM | 40µM | -56
Cc1cc(C(=O)NNC(=O)c2ccccc2F)c2ccccc2n1 | nt | i | i | i | i | i
Cc1oc(-c2cccc(Cl)c2)nc1CN1CCC(C(=O)NC(C)C)CC1 | i | i | 89µM | i | nt | nt
COc1ccc(OC)c(C(Cc2ccnc3ccccc23)Cc2ccnc3ccccc23)c1 | nt | i | i | nt | nt | nt
O=C(O)c1ccc2c(c1)C(=O)N(c1ccc(Nc3ccccc3)cc1)C2=O | i | i | i | i | i | i
CCOc1ccc(S(=O)(=O)NCCc2csc3nc(-c4cccc(C)c4)nn23)cc1 | i | i | i | i | nt | nt
Cc1c(NC(=O)c2ccc3nsnc3c2)cccc1[N+](=O)[O-] | i | ? | 25.1µM | i | i | i
COc1cc2nc(Nc3cccc(F)c3)nc(N)c2cc1OC | ? | i | i | ? | i | i
Cc1cccc(NC(=O)CSc2nnc(-c3ccncc3)n2CC2CCCO2)c1 (stereo unspecified) | i | i | i | i | i | i
CCN(CC)/[N+]([O-])=N/OCOC(=O)C(C)c1ccc2cc(OC(C)=O)ccc2c1 (stereo unspecified) | nt | i | i | nt | nt | nt
CCN=C1S/C(=C/c2ccc(-c3ccc(Cl)cc3C(=O)O)o2)C(=O)N1CC | i | i | i | 35µM | i | i
Cc1c(NC(=O)C2CC=CCC2C(=O)O)c(=O)n(-c2ccccc2)n1C (stereo unspecified) | 25µM | i | i | ? | i[11.6 µM] | i
Cc1ccc(NC(=O)c2sc3ncnc(N(C)C4CCCCC4)c3c2C)cc1 | i | i | i | i | nt | nt
CC1(C)C2CC[C@]3(C)C(CC=C4[C@@H]5C[C@@](C)(CO)[C@@H](O)C[C@]56C[C@@H](OC6=O)[C@]43C)[C@@]2(C)CC[C@@H]1O (stereo partly specified) | nt | i | i | i | i | i
CC(Oc1ccc2ccccc2c1)C(=O)NNC(=O)Nc1ccccc1F (stereo unspecified) | ? | i | i | i | i | i
CC(NC(=O)C1C2C=CC(C2)C1C(=O)O)c1ccccc1 (stereo unspecified) | i | i | i | i | i | i
O=C(NCCO)c1ccc2nc(-c3ccco3)c(-c3ccco3)nc2c1 | 50.1µM | 25.1µM | 2.51µM | 3.55µM | 11.2µM | i
OCCn1c(CSc2nnc(-c3ccco3)n2-c2ccccc2)nc2ccc(Cl)cc21 | 20µM | i | ? | ? | i | i
